Measurements taken from the supplement of paper PMC6522484.
± gives the standard deviation of the averaged measurements.

Assays:
DLD1 [1] = assay: cell viability (CellTiter-Glo) relative to plate median (fraction of plate median); higher = more viable cells; conditions: 10 µM, treatment time 24 h
Outline: (§1)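 Colorectal cancer cell lines stably transduced with lentiviral TCF/Wnt firefly luciferase reporters (7TFP or TCF4/Wnt) were seeded in 384-well plates. 24 h later they received kinase inhibitor library compounds at a final 10 µM for 24 h. Parallel plates were read for firefly luciferase or CellTiterGlo luminescence on a Tecan F500 reader. Each well's signal was normalised to the plate median (webcellHTS2, additive, no log transformation), and the mean of two independent replicates is reported.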

HCT116 [2] = assay: as above; conditions: 10 µM; treatment time 24 h; reporter: TCF4/Wnt
Outline: as §1

SW480 [3] = assay: as above; conditions: 10 µM; treatment time 24 h; reporter: 7TFP
Outline: as §1

DLD1 [4] = assay: TCF/Wnt firefly luciferase reporter signal relative to plate median (fraction of plate median); higher = higher Wnt reporter signal; conditions: 10 µM, treatment time 24 h
Outline: as §1

HCT116 [5] = assay: as above; conditions: 10 µM; treatment time 24 h; reporter: TCF4/Wnt
Outline: as §1

SW480 [6] = assay: as above; conditions: 10 µM; treatment time 24 h; reporter: 7TFP
Outline: as §1

| SMILES | cell viability (DLD1 [1]; reporter: 7TFP) | cell viability (DLD1 [1]; reporter: TCF4/Wnt) | cell viability (HCT116 [2]) | cell viability (SW480 [3]) | TCF/Wnt firefly luciferase reporter signal (DLD1 [4]; reporter: 7TFP) | TCF/Wnt firefly luciferase reporter signal (DLD1 [4]; reporter: TCF4/Wnt) | TCF/Wnt firefly luciferase reporter signal (HCT116 [5]) | TCF/Wnt firefly luciferase reporter signal (SW480 [6]) |
| --- | --- | --- | --- | --- | --- | --- | --- | --- |
| CCN1CCN(Cc2ccc(-c3cc4c(N[C@H](C)c5ccccc5)ncnc4[nH]3)cc2)CC1 | 0.92 ± 0.15 | 0.999 ± 0.1 | 0.938 ± 0.0014 | 1.115 ± 0.0071 | 0.905 ± 0.011 | 0.852 ± 0.22 | 1.08 ± 0.085 | 1.24 ± 0.057 |
| CC[C@@H]1C(=O)N(C)c2cnc(Nc3ccc(C(=O)N[C@H]4CC[C@H](N5CCN(CC6CC6)CC5)CC4)cc3OC)nc2N1C(C)C [BI6727 (Volasertib)] | 0.744 ± 0.32 | 0.894 ± 0.071 | 0.554 ± 0.18 | 0.995 ± 0.16 | 1.68 ± 0.18 | 1.98 ± 0.49 | 0.866 ± 0.0085 | 1.39 ± 0.27 |
| COc1ccc(-c2ccc3ncc4c(c3c2)n(-c2ccc(N3CCNCC3)c(C(F)(F)F)c2)c(=O)n4C)cn1 | 0.0998 ± 0.065 | 0.116 ± 0.084 | 0.0311 ± 0.011 | 0.273 ± 0.18 | 0.0479 ± 0.0086 | 0.0791 ± 0.014 | 0.0387 ± 0.017 | 0.148 ± 0.14 |
| O=C1NC(=O)[C@@H](c2cn3c4c(cccc24)CCC3)[C@@H]1c1c[nH]c2ccccc12 [ARQ 197 (Tivantinib)] | 0.995 ± 0.18 | 1.01 ± 0.017 | 0.593 ± 0.15 | 1.07 ± 0.014 | 0.632 ± 0.25 | 0.788 ± 0.31 | 0.241 ± 0.028 | 0.701 ± 0.043 |
| O=c1cc(-c2cccc3c2Sc2ccccc2S3)oc(N2CCOCC2)c1 | 1.02 ± 0.1 | 0.999 ± 0.03 | 1.11 ± 0.035 | 0.875 ± 0.0042 | 1.42 ± 0.13 | 1.18 ± 0.13 | 1.6 ± 0.4 | 1.18 ± 0.13 |
| COc1cc(Nc2ncc(F)c(Nc3ccc4c(n3)NC(=O)C(C)(C)O4)n2)cc(OC)c1OC [R406(free base)] | 1.2 ± 0.18 | 0.99 ± 0.085 | 1.2 ± 0.05 | 0.968 ± 0.037 | 1.26 ± 0.028 | 1.16 ± 0.13 | 1.38 ± 0.37 | 1.29 ± 0.042 |
| O=C(O)c1ccc2c(c1)nc(Nc1cccc(Cl)c1)c1ccncc12 [cx-4945 (Silmitasertib)] | 1 ± 0.057 | 0.955 ± 0.079 | 0.839 ± 0.042 | 1 ± 0.092 | 0.508 ± 0.15 | 0.651 ± 0.2 | 0.627 ± 0.36 | 0.612 ± 0.1 |
| O=c1cc(N2CCOCC2)oc2c(-c3ccccc3)cccc12 | 1 ± 0.092 | 1.065 ± 0.0071 | 1.11 ± 0.021 | 0.963 ± 0.033 | 1.11 ± 0.078 | 1.15 ± 0.21 | 1.62 ± 0.3 | 1.15 ± 0.05 |
| Cc1ccc(-n2nc(C(C)(C)C)cc2NC(=O)Nc2ccc(OCCN3CCOCC3)c3ccccc23)cc1 [BIRB 796 (Doramapimod)] | 1.15 ± 0.057 | 1.12 ± 0.17 | 1.06 ± 0.096 | 0.975 ± 0.064 | 0.984 ± 0.0028 | 1.05 ± 0.17 | 1.18 ± 0.22 | 1.07 ± 0.078 |
| CC(C)n1nc(-c2cc3cc(O)ccc3[nH]2)c2c(N)ncnc21 | 0.86 ± 0.18 | 0.984 ± 0.037 | 0.698 ± 0.067 | 1.15 ± 0.085 | 0.557 ± 0.016 | 0.752 ± 0.0057 | 0.547 ± 0.061 | 0.636 ± 0.26 |
| COc1cc2nccc(Oc3ccc(NC(=O)Nc4cc(C)on4)c(Cl)c3)c2cc1OC [Tivozanib (AV-951)] | 0.936 ± 0.09 | 0.997 ± 0.033 | 1.11 ± 0.021 | 1.07 ± 0.021 | 0.755 ± 0.0078 | 0.726 ± 0.046 | 1.15 ± 0.099 | 0.775 ± 0.32 |
| CNC(=O)c1cccc(-c2ccc3c(N4CCOC[C@@H]4C)nc(N4CCOC[C@@H]4C)nc3n2)c1 | 0.9035 ± 0.0064 | 0.874 ± 0.045 | 0.794 ± 0.055 | 1.07 | 0.328 ± 0.086 | 0.487 ± 0.073 | 0.549 ± 0.09 | 0.629 ± 0.35 |
| FC(F)(F)c1ccc(/C=C/c2nc(COc3ccc(CCCCn4ccnn4)cc3)co2)cc1 [Mubritinib (TAK 165)] | 0.979 ± 0.03 | 0.946 ± 0.09 | 0.771 ± 0.032 | 0.911 ± 0.1 | 1 ± 0.094 | 0.984 ± 0.023 | 0.639 ± 0.23 | 0.816 ± 0.49 |
| NC(=O)c1ccc(N(C(N)=O)c2c(F)cccc2F)nc1-c1ccc(F)cc1F | 0.966 ± 0.016 | 1.045 ± 0.0071 | 1.13 ± 0.085 | 0.91 ± 0.025 | 0.904 ± 0.019 | 0.756 ± 0.0014 | 0.921 ± 0.071 | 0.752 ± 0.08 |
| NC1(Cc2ccc(Cl)cc2)CCN(c2ncnc3[nH]ccc23)CC1 | 1.18 ± 0.05 | 1.105 ± 0.0071 | 0.787 ± 0.073 | 1.02 ± 0.035 | 1.03 ± 0.045 | 0.886 ± 0.078 | 1.02 ± 0.32 | 1.01 ± 0.11 |
| COc1cc(Nc2ncc(F)c(Nc3ccc4c(n3)NC(=O)C(C)(C)O4)n2)cc(OC)c1OC | 1.1 ± 0.17 | 0.982 ± 0.054 | 1.11 ± 0.12 | 1.01 ± 0.037 | 1.05 ± 0.13 | 0.941 ± 0.044 | 1.24 ± 0.2 | 0.914 ± 0.57 |
| CO[C@@H](C(=O)N1Cc2[nH]nc(NC(=O)c3ccc(N4CCN(C)CC4)cc3)c2C1)c1ccccc1 | 1.09 ± 0.11 | 1.12 ± 0.071 | 0.823 ± 0.29 | 1.1 ± 0.042 | 1.23 ± 0.064 | 1.41 ± 0.014 | 0.388 ± 0.019 | 0.656 ± 0.083 |
| COc1ncc(-c2ccc3nccc(-c4ccnnc4)c3c2)cc1NS(=O)(=O)c1ccc(F)cc1F | 0.84 ± 0.018 | 0.944 ± 0.073 | 0.295 ± 0.026 | 1.09 ± 0.042 | 0.255 ± 0.054 | 0.238 ± 0.067 | 0.132 ± 0.021 | 0.558 ± 0.0092 |
| Cc1ccc(NC(=O)c2cccc(N(C)C)c2)cc1NC(=O)c1ccc(O)cc1 | 1.11 ± 0.16 | 1.095 ± 0.0071 | 1.23 ± 0.11 | 0.907 ± 0.033 | 1.07 ± 0.092 | 1.12 ± 0.014 | 1.04 ± 0.035 | 0.955 ± 0.092 |
| COc1cc2c(Nc3ccc(NC(=O)c4ccccc4)cc3)ncnc2cc1OCCCN1CCOCC1 | 0.8075 ± 0.005 | 0.872 ± 0.042 | 1.01 ± 0.041 | 1.11 ± 0.021 | 1.13 ± 0.085 | 1.19 ± 0.2 | 1.42 ± 0.23 | 1.43 ± 0.057 |
| O=C1NC(=O)/C(=C/c2ccc(-c3ccc(F)cc3O)o2)S1 | 1.09 ± 0.092 | 1.21 ± 0.028 | 1.19 ± 0.092 | 1.04 ± 0.14 | 0.905 ± 0.13 | 1.34 ± 0.47 | 1.7 ± 0.71 | 1.41 ± 0.35 |
